Test results taken from PubChem BioAssay AID651899 (Broad Institute, 2012).
Entries with a potency or affinity are not part of this list. Calls of active or inactive are those of the source. How the calls were made is not given here.

Experiment: cytotoxicity in HEK293 cells, dose response, cytotoxicity control, cell-based, plate reader, cherry-pick (AID 651899);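 further: cells exposed to compound for 48 hours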
Details: series mostly up to 26 µM

Question: For `CC(C)(C)[S@](=O)N1Cc2cc(C(=O)NCc3ccccc3F)nc(-c3cccc(-c4cccnc4)c3)c2[C@@H]1CCO`, which outcome is on record?
Answer: The outcome was “inactive”.

Question: For `O=C(CSc1nc2ccccc2c(=O)n1-c1ccccc1)N1CCN(CCO)CC1`, which outcome is on record?
Answer: Its outcome is “inactive”.

Question: Which outcome does the source give for `O=C(Nc1ccc(Cl)c(-c2nc3ccccc3[nH]2)c1)c1cccnc1` here?
Answer: The outcome was “inactive”.

Question: For `O=C(O)CSc1ncnc2scc(-c3ccc(Br)cc3)c12`, which outcome is on record?
Answer: The outcome was “inactive”.

Question: With `CCCc1c(OCCCOc2ccc(OCC(=O)O)cc2)ccc(C(C)=O)c1O` as the molecule, how does the outcome read?
Answer: The outcome was “inactive”.

Question: Which outcome does the source give for `Cc1nc2nc(SCC(=O)N3CCOCC3)nn2c(C)c1Cc1c(F)cccc1Cl` here?
Answer: Its outcome is “inactive”.

Question: For `CCOC(=O)c1ccc(N2C(=O)c3n[nH]c(C)c3C2c2ccc(OC)c(OC)c2)cc1` (stereo unspecified), which outcome is on record?
Answer: Its outcome is “inactive”.

Question: With `COCCN1C(=O)c2ccc(C(=O)Nc3cccnc3)cc2C1=O` as the molecule, how does the outcome read?
Answer: The outcome was “inactive”.

Question: With `CC(=O)c1ccc(N2CCN(S(=O)(=O)c3c(C(=O)N4CCCC4)c(C)n(C)c3C)CC2)cc1` as the molecule, how does the outcome read?
Answer: The outcome was “inactive”.

Question: For `CCCN1CCN(C(=O)C2CCN(c3nnc(C)c4c(C)n(-c5ccc(C)cc5)nc34)CC2)CC1`, which outcome is on record?
Answer: The outcome was “inactive”.

Question: With `COc1cc(-c2nc3ccccc3nc2-c2ccc(O)c(OC)c2)ccc1O` as the molecule, how does the outcome read?
Answer: The outcome was “inactive”.

Question: With `O=C(c1ccncc1)N1CC[C@H]2[C@H](CO)Nc3ccc(Br)cc3[C@H]21` as the molecule, how does the outcome read?
Answer: The outcome was “inactive”.

Question: For `CC(=O)c1ccc(NC(=O)C2CC(=O)N(Cc3ccccc3)C2)cc1` (stereo unspecified), which outcome is on record?
Answer: Its outcome is “inactive”.

Question: With `O=C(CN1C(=O)/C(=C/c2cccc(Br)c2)SC1=S)Nc1cccnc1` as the molecule, how does the outcome read?
Answer: The outcome was “inactive”.

Question: Which outcome does the source give for `C[C@@H]1CN([C@H](C)CO)C(=O)Cc2cc(NC(=O)Cn3cnnn3)ccc2O[C@H]1CN(C)Cc1ccc2c(c1)OCO2` here?
Answer: Its outcome is “inactive”.

Question: Which outcome does the source give for `Cc1nnc(N2CCC(C(=O)N3CCCCC3)CC2)c2nn(-c3ccc(Cl)cc3)c(C)c12` here?
Answer: Its outcome is “inactive”.

Question: For `Cc1cc(C(=O)NC2CC(C)(C)Cc3c2cnn3-c2cccc(F)c2)nn1C` (stereo unspecified), which outcome is on record?
Answer: The outcome was “inactive”.

Question: Which outcome does the source give for `Cc1ccc(-c2nnc(N3CCN(C(=O)CSc4ncn[nH]4)CC3)c3ccccc23)cc1` here?
Answer: Its outcome is “inactive”.

Question: Which outcome does the source give for `O=C(CSc1nc2cc(C(=O)O)ccc2c(=O)n1-c1ccc(F)cc1)Nc1ccc(F)c(F)c1F` here?
Answer: The outcome was “inactive”.

Question: Which outcome does the source give for `Cc1c(C(N)=O)sc(N)c1C(=O)OC(C)C` here?
Answer: The outcome was “inactive”.

Question: With `Cc1cc2c(c(=O)n1Cc1cccnc1)C(c1cccs1)C(C#N)=C(N)O2` (stereo unspecified) as the molecule, how does the outcome read?
Answer: Its outcome is “inactive”.

Question: Which outcome does the source give for `COc1ccc(-c2nc3ccc(Cl)cn3c2Cc2ccccc2)cc1OC` here?
Answer: Its outcome is “inactive”.

Question: With `COc1ccc(NC2c3ccccc3C(=O)N2c2cccnc2)cc1Cl` (stereo unspecified) as the molecule, how does the outcome read?
Answer: Its outcome is “inactive”.

Question: For `CCn1c(=O)c(=O)n(CC)c2cc(S(=O)(=O)Nc3cc(C)ccc3C)ccc21`, which outcome is on record?
Answer: The outcome was “inactive”.

Question: Which outcome does the source give for `COC(=O)c1sc(N)c(C(=O)OC)c1CSc1nnc(-c2ccccc2Cl)n1C` here?
Answer: Its outcome is “inactive”.

Question: With `CC(=O)c1ccc(C(=O)NC2CCCN(Cc3ccccc3F)C2)s1` (stereo unspecified) as the molecule, how does the outcome read?
Answer: The outcome was “inactive”.

Question: With `COc1ccc(NC(=O)c2ccc(Cl)nc2)cc1S(=O)(=O)N1CCOCC1` as the molecule, how does the outcome read?
Answer: Its outcome is “inactive”.

Question: Which outcome does the source give for `CC(=O)c1ccc(N2CCN(C(=O)Cc3ccccc3)CC2)c(F)c1` here?
Answer: The outcome was “inactive”.

Question: Which outcome does the source give for `O=C(Nc1cccnc1)c1ccc(Oc2ccccc2)cc1` here?
Answer: The outcome was “inactive”.

Question: Which outcome does the source give for `COc1cc2cnc(-c3cccnc3)cc2cc1OC` here?
Answer: The outcome was “inactive”.

Question: With `Cn1c(=O)c2c(nc(OCc3cccnc3)n2Cc2ccccc2)n(C)c1=O` as the molecule, how does the outcome read?
Answer: Its outcome is “inactive”.

Question: Which outcome does the source give for `N#C[C@H]1[C@@H](c2ccccc2)[C@@H](CO)N1C(=O)Nc1cccc(F)c1` here?
Answer: Its outcome is “inactive”.

Question: With `CCCOc1ccc2c3c(c(=O)oc2c1OCCC)CCC3` as the molecule, how does the outcome read?
Answer: Its outcome is “inactive”.

Question: With `Cc1c2cnn(CC(=O)NCc3ccccn3)c(=O)c2c(C)n1Cc1ccc(Cl)cc1` as the molecule, how does the outcome read?
Answer: Its outcome is “inactive”.

Question: Which outcome does the source give for `CCOC(=O)c1c(C)[n+](-c2ccc(C)cc2)c(CC)c2cc(OC)c(OC)cc12` here?
Answer: The outcome was “inactive”.

Question: For `Cc1ccc(Cc2c(C)nc3nc(SCC(=O)NCCN4CCOCC4)nn3c2C)cc1`, which outcome is on record?
Answer: The outcome was “inactive”.
